Measurements reported in PubChem BioAssay AID1962 (The Scripps Research Institute Molecular Screening Center, 2009).
The campaign covered roughly 300,000 compounds. About 2,500 (0.83%) were called active.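 Rule for the calls: active = inhibition above the mean of all tested compounds plus 3 SD, set per screening campaign (cut at about 24% in these data); inactive = the rest.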 Many of the other results were omitted from the sample, so actives are more common in it than they were.

Each molecule was assayed on tRNA 2'-phosphotransferase TPT1 (Candida albicans SC5314) (assay: tRNA 2'-phosphotransferase blockers, C. albicans – biochemical, fluorescence polarization, primary screen (AID 1962;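 note: plate controls were DMSO alone for no effect and ferristatin control at 100 nM for full effect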)). Conditions: recombinant caTPT1, FP RNA substrate dephosphorylation; at 5 µM; active compounds read high.

inhibition, active:
O=S(=O)(O)Oc1c[nH]c2ccccc12 25.4%, O=C(Cc1nc2ccccc2[nH]c1=O)c1ccc(Cl)cc1 52.4%, Cc1ccc(Nc2ccccc2N)cc1 38.5%, O=[N+]([O-])c1ccc(N/N=C/c2ccccc2)cc1 28.2%, CCOC(=O)CC1C(=O)NCCN1c1nc2c(C)cccn2c(=O)c1/C=C1\SC(=S)N(C(C)CC)C1=O (stereo not given) 145%, Cc1cc(O)c(C(=O)/C=C/c2c(F)c(F)c(F)c(F)c2F)c(=O)o1 44.1%, Cc1cc(C)c(/C=C2\C(=O)Nc3ccccc32)[nH]1 101%, CC(=O)c1cc(NC(=O)c2ccccc2)c(=O)oc1/C=C/N(C)C 110%, CCOc1ccc(-n2c(O)c(/C=N/c3ccnn3Cc3ccncc3)c3ccccc3c2=O)cc1 44.3%, CS(=O)(=O)c1ccc2c(c1)SC1=NC(=O)/C(=C/c3ccco3)C(=N)N12 62.9%, CCOC(=O)/C(C#N)=C/c1ccc(N2CCN(Cc3ccccc3)CC2)cc1 48%, Cc1ccc(CC2S/C(=C(/C#N)C(=O)N3CCOCC3)N(c3ccccc3)C2=O)cc1 (stereo not given) 27.6%, Cc1ccc(S(=O)(=O)N(C)c2nc3ccccc3n3c(C(C)C)nnc23)cc1 49.9%, CN(C)c1ccc(/C=C2\NC(=S)N(Cc3ccccc3)C2=O)cc1 196%, Cc1cc(/C=C2/SC(=O)N(CC(=O)N3CCCC3)C2=O)ccc1N1CCOCC1 38.1%, COc1ccc(C2=NN(C(=O)c3ccccc3C(=O)O)C(c3ccccc3O)C2)cc1 (stereo not given) 35.3%, CCC(=C/c1sc2ccc3ccccc3c2[n+]1C)/C=C1\Sc2ccc3ccccc3c2N1C 92%

inhibition, inactive:
S=C(Nc1cccc(Br)c1)N1CCn2cccc2C1c1cccnc1 (stereo not given) 1.48%, Cc1ccc(-n2c(O)c(C=Nc3ccc(S(=O)(=O)Nc4ncccn4)cc3)c3ccccc3c2=O)cc1C 1.02%, CC(C)(C)c1ccc(C(=O)NCCn2c(N)c(C#N)c3nc4ccccc4nc32)cc1 9.05%, C=CCn1c(SCc2cccc(F)c2)nc2cc(C(=O)N3CCC(C(N)=O)CC3)ccc2c1=O -3.32%, CCOC(=O)[C@H]1[C@H]2COc3ccc(Cl)cc3[C@@H]2N2C(=O)c3cc(C)ccc3NC(=O)[C@@]12C 2.94%, COc1ccc(C(=O)NC2CC2)cc1OC1CCN(Cc2ccc(SC)cc2)CC1 -0.85%, O=C(N/N=C/c1c[nH]c2ccccc12)c1ccccc1O -1.65%, COC1(C2=NCCN2)COc2ccccc2O1 (stereo not given) -5.32%, Cc1cccc(NS(=O)(=O)c2cc(Cl)ccc2Cl)n1 -0.05%, CC(C)OCCCNc1nc2c(c(=O)n(Cc3ccccc3F)c(=O)n2C)n1C 2.3%, Cc1ccc(S(=O)(=O)N2[C@@H](c3cccc(Cl)c3)C(C(=O)O)=CC[C@H]2c2ccc(Cl)c(Cl)c2)cc1 0.18%, Cc1ccc2[nH]c(=O)c(CC(=O)O)c(-c3ccccc3)c2c1 -1.99%, Cc1cc(N=CC2=C(O)CCCC2=O)no1 -5.36%, Cc1cc(O)c(Sc2ccccc2)c(=O)o1 0.86%, CCC(C)CN1CCC(CO)(Cc2ccccc2Cl)CC1 (stereo not given) -0.69%, CCC(=O)N1c2ccc(S(=O)(=O)NCc3ccco3)cc2CC1C (stereo not given) -4.88%, COc1cccc(C2CC(c3cccs3)=NN2C(=O)CSC2=NCCS2)c1OC (stereo not given) -2.93%, Cc1cccn2c(=O)c(/C=C(\C#N)C(N)=O)c(N3CCCCCC3)nc12 -0.44%, CCN(CC)c1ccc(/C=N/NC(=O)c2cnccn2)c(O)c1 1.75%, Cc1ccc2[nH]c(=O)c(CC=C(Cl)Cl)c(C)c2c1 1.23%, CCOC(=O)Nc1ccc2c(c1)N(C(=O)CCCl)c1ccccc1[S@]2=O 1.44%, O=C(N/N=C/c1ccccn1)c1cccnc1 -1.95%, Cc1cc(/C=N/NC(=O)c2cccnc2)c(C)n1CC(C)C -3.6%, CN1CCN(Cc2c(O)ccc3c2oc(=O)c2ccccc23)CC1 -1.97%, COc1cccc(-n2c(N)cc(=O)nc2SCC(=O)Nc2cc(C)on2)c1 -0.29%, Cc1c(C)n2c(SCC(=O)N3CCCC3)nnc2[nH]c1=O 0.57%, Cc1ccccc1S(=O)(=O)N1[C@@H](c2cccc(Cl)c2)C(C(=O)O)=CC[C@H]1c1ccc(Cl)cc1 -1.82%, O=C(NC(Cc1ccc(O)cc1)C(=O)O)/C(=C/c1ccccc1)NC(=O)c1ccccc1 (stereo not given) -2.71%, CCCCNC(=O)Nc1c(C)cc(SC#N)cc1C -6.37%, CN(C)S(=O)(=O)c1cccc(-c2nn(-c3ccccc3)cc2/C=C2\SC(=S)N(CC(=O)O)C2=O)c1 -1.23%, CCOC(=O)c1oc2c(CN3CCN(CCO)CC3)c(O)c(CC)cc2c(=O)c1-c1nc2ccccc2s1 -0.54%, COc1ccc(CCN2C(=O)C(C)=C(C)C2=O)cc1OC 1.36%, CN1CCCN(C(=O)C2CCCCC2)CC1 1.49%, CC(C)(C)OC(=O)NNc1c2ccccc2nc2ccccc12 -0.98%, CCc1cccc(C)c1N(C(=O)Cn1c(CO)nc2ccccc21)C(C)COC (stereo not given) -1.41%, O=C(Cc1c[nH]c2ccccc12)OCCOC(=O)Cc1c[nH]c2ccccc12 0.4%, Cc1nc2ccccc2nc1N/N=C/c1ccc(O)cc1O 1.81%, CCN1CCN(C(=O)Cn2nc(C)n3c(cc4c(OC)cccc43)c2=O)CC1 1.92%, O=C(NCCS(=O)(=O)N1CCN(c2ccc(F)cc2)CC1)c1ccc2c(c1)OCO2 -1.22%, O=C(Nc1ccccc1N1CCCC1)c1ccc(F)c(S(=O)(=O)N2CCOCC2)c1 0.87%, COC(=O)c1ccc(/C=N/N2C(C)CCCC2C)cc1 (stereo not given) 0.75%, COC(=O)C1=C(N)Oc2c(oc(CO)cc2=O)C1c1c(F)cccc1Cl (stereo not given) -1.2%, S=C(NC1CCCCC1)NN1CCOCC1 -1.16%, Cc1cc(C)n(CCC(=O)N2CCN(S(=O)(=O)c3ccc(C)c(C)c3)CC2)n1 -1.67%, CCOC(=O)c1cc(NC(=O)c2cccnc2)ccn1 -2.33%, COc1ccc(-c2cc3nc(C)c(CCC(=O)NC(C)CCc4ccco4)c(C)n3n2)c(OC)c1 (stereo not given) 0.65%, CCNc1nc(NCC)nc(N/N=C/c2ccc(O)c(OC)c2)n1 -0.04%, CC(C)CCN1CCN=C1N(C)C 0.11%, N#C/C(C(=O)N1CCOCC1)=C1/SC(Cc2ccc(F)cc2)C(=O)N1c1ccccc1 (stereo not given) 19.8%, CCC(c1nnnn1Cc1ccco1)N(CCc1ccccc1)Cc1cc2ccc(OC)cc2[nH]c1=O (stereo not given) -2.34%, CC(=O)N/C(=C/c1ccc(Cl)cc1)C(=O)NCCc1c[nH]c2ccccc12 -3.35%, Cc1[nH]c(C)c(S(=O)(=O)N2CCN(c3cccc(C(F)(F)F)c3)CC2)c1C(=O)N1CCCCC1 -0.13%, Cc1cc(NC(=O)CCS(=O)(=O)c2ccc(F)cc2)no1 -4.5%, CC(C)C[C@@H](N)c1nnc(SCC(=O)c2ccc(Cl)cc2)o1 3.05%, Cc1nn(-c2ccccc2)c(C)c1NC(=O)COc1ccc(Cl)cc1Cl -4.09%, CNC(=S)NNC(=O)c1oc2nc(-c3ccccc3)cc(-c3ccco3)c2c1N 5.89%, CCOC(=O)c1cc2c(=O)[nH]c(C(Cl)(Cl)Cl)nc2o1 1.15%, CC1CCN(C(=O)c2ccc(CSc3ccc(Cl)cc3)cc2)CC1 -4.05%, O=C1NCCn2nc3ccccc3c21 -3.31%, Cc1ccc(NC(=O)Nc2nnc(-c3ccncc3)s2)cc1 -0.82%, O=C(NNC(=S)NC1CC2CCC1C2)c1ccc(Cl)cc1 (stereo not given) -4.71%, Cc1c(C(=O)N2CCCc3ccccc32)oc2ccccc12 -2.42%, CCCCCCCCn1c2c(c(=N)c3c1CCC3)CCCC2 -2.44%, Cc1ccc2cc(/C=N/NC(=O)[C@@H]3CCCN3)c(Cl)nc2c1 -2.39%, Fc1ccc(/C=N/Nc2nc(-c3cccnc3)nc3ccccc23)cc1 0.23%, C/C(=N\Nc1nc(N2CCOCC2)nc(N2CCOCC2)n1)c1ccc([N+](=O)[O-])cc1 0.13%, CCSC(C)CC1C/C(=N/O)c2c(C)noc2C1 (stereo not given) -7.78%, O=C(CNC(=O)c1ccc(F)cc1)c1ccccc1 5.07%
